Most compounds without a hit are left out; they make up all but 1.7% or so of the library.
PREPL inh: inhibits the human prolyl oligopeptidase-like enzyme; Q4J6C6; recombinant PREPL, fluorescence polarization activity-based probe; inhibition, % at 5.96 µM; 320,000 compounds, 0.68% hits; in the data active = inhibition above about 43%;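 note: 0% = enzyme with DMSO and 100% = wells lacking enzyme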
Target sequence (Q4J6C6 whole entry, looked up): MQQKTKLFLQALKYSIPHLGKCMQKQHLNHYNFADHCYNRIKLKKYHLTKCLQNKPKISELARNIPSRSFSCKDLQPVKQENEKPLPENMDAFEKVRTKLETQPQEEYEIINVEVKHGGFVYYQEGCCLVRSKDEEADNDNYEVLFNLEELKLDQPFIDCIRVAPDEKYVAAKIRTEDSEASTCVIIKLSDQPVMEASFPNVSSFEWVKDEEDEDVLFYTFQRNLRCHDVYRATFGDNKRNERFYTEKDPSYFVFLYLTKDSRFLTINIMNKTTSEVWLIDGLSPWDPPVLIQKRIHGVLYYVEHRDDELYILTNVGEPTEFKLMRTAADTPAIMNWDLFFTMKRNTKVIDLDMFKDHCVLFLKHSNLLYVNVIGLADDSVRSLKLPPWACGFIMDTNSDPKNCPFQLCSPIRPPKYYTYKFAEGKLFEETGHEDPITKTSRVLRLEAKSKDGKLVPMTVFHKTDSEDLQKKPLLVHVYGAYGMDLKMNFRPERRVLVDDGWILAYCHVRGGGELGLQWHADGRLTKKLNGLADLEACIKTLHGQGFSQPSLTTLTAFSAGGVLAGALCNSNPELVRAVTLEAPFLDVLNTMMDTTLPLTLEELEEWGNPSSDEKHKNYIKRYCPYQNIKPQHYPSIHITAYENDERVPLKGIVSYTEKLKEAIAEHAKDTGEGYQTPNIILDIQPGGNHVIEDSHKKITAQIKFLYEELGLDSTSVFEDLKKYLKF
Rin1-Abl PPI inh: blocks binding of human Rin1 to Abl | P00519+Q13671 | TR-FRET Rin1/Abl binding, biochemical | inhibition, % at 7.35 µM | 360,000 compounds, 0.4% hits | AID 588664; in the data active = inhibition above about 5%, passing the limit was not always enough
p97 ATPase inh: human p97 ATPase inhibition; P55072; recombinant p97 ATPase, Kinase-Glo ATP luminescence, 3 h; inhibition, % at 8 µM; 220,000 compounds, 0.42% hits; AID 1481; in the data active = inhibition above about 15%;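 note: 0% = DMSO vehicle and 100% = wells lacking enzyme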
LYPLA1 inh: blocks human lysophospholipase 1, a PME1 counter-screen | 320,000 compounds, 0.16% hits | inhibition, % at 5.9 µM | AID 2174 | recombinant LYPLA1, FP-Rh probe fluorescence polarization;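 active = inhibition above the mean of all tested compounds plus 3 SD, set per campaign, cut at about 14% in these data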;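 note: inhibitors block serine hydrolase probe labeling of LYPLA1 so polarization falls; 0% = enzyme with DMSO and 100% = wells lacking LYPLA1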
LYPLA2 inh: blocks human lysophospholipase 2, a PME1 counter-screen; O95372; recombinant LYPLA2, FP-Rh probe fluorescence polarization; inhibition, % at 5.9 µM; 320,000 compounds, 0.38% hits;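 active = inhibition above the screen-wide mean plus 3 SD, limit set per campaign, cut at about 26% in these data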;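 note: 0% = LYPLA2 with DMSO and 100% = wells lacking LYPLA2 enzyme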
Hck-Nef inh: blocks Nef-activated human Hck kinase; inhibition, % at 20 µM; Recombinant Hck-YEEI plus Nef, Z-Lyte FRET kinase assay; P08631; 220,000 compounds, 0.68% hits; AID 463187;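 active = Hck-Nef kinase inhibition above about 50%, limit read from the data; inactive = inhibition below that limit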;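 note: 0% = DMSO with Hck plus Nef and 100% = Hck alone without Nef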
Hck-Nef confirm: confirmation of Hck-Nef kinase inhibitors; shares compounds with Hck-Nef inh; Recombinant Hck-YEEI:Nef, Z-Lyte FRET kinase assay; calls only at 10 µM; 1,300 compounds, 28% hits;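 active = average inhibition of at least 50%, with Z-scores no higher than 3 in both the phospho-tyrosine peptide and fluorescence counterscreens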
Numbers without * were called inactive.

What do the screens show for `Cc1ccc(N2C(=O)C3C4C=CC(C4)C3C2=O)cc1C` (stereo not given)?
PREPL inh: 15.0; Rin1-Abl PPI inh: -3.4; p97 ATPase inh: 5.8; LYPLA1 inh: 4.3; LYPLA2 inh: 6.8; Hck-Nef inh: 1.5

How did O=C(Cn1nc(-c2ccc3c(c2)OCCO3)ccc1=O)Nc1ccc(-n2cnnn2)cc1 do in these assays?
PREPL inh: 2.2; Rin1-Abl PPI inh: -2.0; p97 ATPase inh: 1.8; LYPLA1 inh: -16.0; LYPLA2 inh: -30.3; Hck-Nef inh: 52.3*; Hck-Nef confirm: inactive

How did C[C@@H](C(=O)NC1CCN(Cc2ccccc2)CC1)N1C(=O)N2CCc3c([nH]c4ccccc34)[C@@]2(C)C1=O do in these assays?
PREPL inh: 16.2; Rin1-Abl PPI inh: 1.3; LYPLA1 inh: 2.3; LYPLA2 inh: 12.1

Results for CCOC(=O)C1(Cc2ccccc2)CCCN(C(=O)c2cnn(CC)c2)C1 (stereo not given) ?
PREPL inh: -3.4; Rin1-Abl PPI inh: 2.2; LYPLA1 inh: 3.2; LYPLA2 inh: 12.5

What do the screens show for `N#CCCN1CCN(C2=NC(=O)/C(=C\c3cccs3)S2)CC1`?
PREPL inh: 22.3; Rin1-Abl PPI inh: -3.6; p97 ATPase inh: 3.3; LYPLA1 inh: 2.4; LYPLA2 inh: 28.7*; Hck-Nef inh: 27.5

How did c1cc(Nc2ncnc3sc4c(c23)CCC4)ccn1 do in these assays?
PREPL inh: 3.1; Rin1-Abl PPI inh: -4.6; p97 ATPase inh: 2.6; LYPLA1 inh: -3.6; LYPLA2 inh: 5.5; Hck-Nef inh: -2.4

Results for CCC(C)NC(=O)c1cn(CC)c2ccc(S(=O)(=O)N3CCCCCC3)cc2c1=O (stereo not given) ?
PREPL inh: -5.0; Rin1-Abl PPI inh: -1.3; LYPLA1 inh: -2.9; LYPLA2 inh: -5.2

Results for Oc1[nH]c2ccccc2c1C=Nc1ccc2c(c1)OCO2 ?
PREPL inh: 33.4; Rin1-Abl PPI inh: -5.6; p97 ATPase inh: 0.1; LYPLA1 inh: 0.3; LYPLA2 inh: -0.9; Hck-Nef inh: 51.9*; Hck-Nef confirm: inactive

Results for Cc1ccccc1N/C(SCc1ccc(Cl)cc1)=C(/C#N)C(=O)NCc1ccco1 ?
PREPL inh: -8.2; Rin1-Abl PPI inh: 4.0; p97 ATPase inh: 0.5; LYPLA1 inh: 3.2; LYPLA2 inh: 0.5; Hck-Nef inh: 0.1

Results for O=C(N/N=C\c1coc2ccccc2c1=O)c1ccco1 ?
PREPL inh: -3.0; Rin1-Abl PPI inh: -1.3; p97 ATPase inh: 1.6; LYPLA1 inh: 4.6; LYPLA2 inh: -0.3; Hck-Nef inh: 82.8*; Hck-Nef confirm: active

Results for CCOC(=O)C1=C(C)C(c2ccccc2O)NC(=O)N1 (stereo not given) ?
PREPL inh: -9.4; Rin1-Abl PPI inh: 0.6; p97 ATPase inh: -2.9; LYPLA1 inh: -2.2; LYPLA2 inh: -3.3; Hck-Nef inh: 56.6*; Hck-Nef confirm: inactive

Results for CCN(CC)C(=O)[C@H]1C[C@H](CC(=O)NCCc2ccccn2)C(=O)N2CCc3c([nH]c4ccc(Cl)cc34)[C@]12C ?
Rin1-Abl PPI inh: 0.0

What do the screens show for `Cc1cc2cc3c(C)cc(=O)oc3c(C)c2o1`?
PREPL inh: -7.5; Rin1-Abl PPI inh: 3.2; LYPLA1 inh: -1.1; LYPLA2 inh: -2.4

How did CCC/C=N/NC(=O)c1cccc(Br)c1 do in these assays?
PREPL inh: 14.3; Rin1-Abl PPI inh: 1.8; p97 ATPase inh: 2.4; LYPLA1 inh: -2.1; LYPLA2 inh: 1.3; Hck-Nef inh: 119.4*; Hck-Nef confirm: inactive

How did Cc1nn(-c2ccccc2)c2c1C(c1ccc([N+](=O)[O-])cc1)C(C#N)=C(N)O2 (stereo not given) do in these assays?
PREPL inh: -7.7; Rin1-Abl PPI inh: 3.7; p97 ATPase inh: 5.8; LYPLA1 inh: 0.7; LYPLA2 inh: 5.6; Hck-Nef inh: 3.2

What do the screens show for `O=C(N/N=C/c1coc2ccccc2c1=O)c1ccc(Cl)cc1`?
PREPL inh: 3.3; Rin1-Abl PPI inh: -0.2; LYPLA1 inh: -1.2; LYPLA2 inh: 0.7

What do the screens show for `CCN(CC(=O)Nc1ccc2c(c1)OCCO2)CC(=O)Nc1ccc(C)c(S(=O)(=O)N(C)C)c1`?
PREPL inh: 6.0; Rin1-Abl PPI inh: 2.1

How did COCc1cc(C)nc(N/N=C/c2ccc(-c3ccc(Cl)cc3[N+](=O)[O-])o2)c1C#N do in these assays?
Rin1-Abl PPI inh: -0.7; p97 ATPase inh: 4.5; Hck-Nef inh: 171.0*; Hck-Nef confirm: active

How did COc1ccc(-n2nc(C(=O)Nc3ccc(OC)c(OC)c3)c3c4ccccc4n(C)c3c2=O)cc1 do in these assays?
PREPL inh: 8.1; Rin1-Abl PPI inh: 2.3; p97 ATPase inh: -4.2; LYPLA1 inh: -7.1; LYPLA2 inh: 2.2; Hck-Nef inh: 89.4*; Hck-Nef confirm: active

What do the screens show for `O=C1c2ccccc2C(=O)N1/N=C/c1ccc(O)c(O)c1O`?
Rin1-Abl PPI inh: 65.4*; p97 ATPase inh: 1.0; Hck-Nef inh: -6.7

What do the screens show for `CN(C)CCN1CCN(C2CN(C3CCCCC3)S(=O)(=O)C2)CC1` (stereo not given)?
Rin1-Abl PPI inh: 1.5

What do the screens show for `CCCSC1=N/C(=C\c2ccc([N+](=O)[O-])o2)C(=O)S1`?
Rin1-Abl PPI inh: 3.1; p97 ATPase inh: 3.2; Hck-Nef inh: 50.5*; Hck-Nef confirm: inactive

How did c1ccc(-c2nccc(-c3ccc(-n4cnc5ccccc54)cc3)n2)cc1 do in these assays?
PREPL inh: -2.9; Rin1-Abl PPI inh: -0.8; p97 ATPase inh: -6.6; LYPLA1 inh: -12.7; LYPLA2 inh: -4.1; Hck-Nef inh: 101.8*; Hck-Nef confirm: inactive

How did COc1ccc(S(=O)(=O)n2nc(-c3cc(OC)c(OC)c(OC)c3)cc2N)cc1OC do in these assays?
PREPL inh: 3.1; Rin1-Abl PPI inh: -1.7; p97 ATPase inh: 3.5; LYPLA1 inh: 5.0; LYPLA2 inh: 1.3; Hck-Nef inh: 0.0

How did O=C(N/N=C/c1coc2ccccc2c1=O)c1ccccc1 do in these assays?
PREPL inh: -6.7; Rin1-Abl PPI inh: -0.6; p97 ATPase inh: 2.5; LYPLA1 inh: 0.6; LYPLA2 inh: 0.6; Hck-Nef inh: 87.3*; Hck-Nef confirm: inactive

What do the screens show for `CCCC(=O)Nc1cc(OC)c(NC(=S)Nc2ccc(CC)cc2)cc1OC`?
Rin1-Abl PPI inh: 0.4

Results for Nc1ccc(-c2nc3ccc(N)cc3s2)cc1 ?
PREPL inh: 23.1; Rin1-Abl PPI inh: -7.5; p97 ATPase inh: -1.5; LYPLA1 inh: 1.1; LYPLA2 inh: -0.3; Hck-Nef inh: 60.7*; Hck-Nef confirm: inactive

Assay outcomes: PubChem BioAssay, several laboratories
